Results filed as inconclusive are left out. Values without a mark were called inactive. Activity calls are given as the source filed them. The call rests on the fitted dose curve; in most records, active means well fitted activation curve with a large enough effect in the signal ratio; inconclusive means small, poorly fitted or top-dose-only effect, or effect the other way, or a change in a side signal; inactive means flat fitted curve, though single readings scatter; the % refers to the signal ratio.
test: qHTS assay for small molecule agonists of the antioxidant response element (ARE) signaling pathway (AID 651741); settings: HepG2 ARE-bla reporter, beta-lactamase FRET ratio, 16 h; series mostly up to 96 µM; activation: at the top concentration; on activation: % of control where 0% means no effect
Description: National Center for Advancing Translational Sciences [NCATS]
NIH Chemical Genomics Center [NCGC]
U.S. Environmental Protection Agency [EPA]
National Institutes of Environmental Health Sciences [NIEHS]
National Toxicology Program [NTP]
Oxidative stress has been implicated in the pathogenesis of a variety of diseases ranging from cancer to neurodegeneration. The antioxidant response element (ARE) signaling pathway plays an important role in the amelioration of oxidative stress. The CellSensor ARE-bla HepG2 cell line (Invitrogen) can be used for analyzing the Nrf2/antioxidant response signaling pathway. Nrf2 (NF-E2-related factor 2) and Nrf1 are transcription factors that bind to AREs and activate these genes. The CellSensor ARE-bla Hep G2 cell line contains a beta-lactamase reporter gene under control of the Antioxidant Response Element (ARE) stably integrated into HepG2 cells. The activation of the report gene under culture conditions can be detected by fluorescence intensity. This cell line can be used to screen chemicals in a 1536-well plate format and to identify agonists that induce oxidative stress.
The ARE-bla cells were dispensed at 2,000 cells/5 ul/well in 1536-well black wall/clear bottom plates using a Multidrop dispenser. After the assay plates were incubated at a 37 C/5% CO2 incubator for 5 hours, 23 nL of compounds dissolved in DMSO, positive controls or DMSO only was transferred to the assay plate by a pin tool. The plates were incubated at 37 C for 16 hours. After 1 uL of LiveBLAzer B/G FRET substrate was added using a Flying Reagent Dispenser, the plates were incubated at room temperature for 2 hours, and fluorescence intensity was measured by an Envision plate reader.
Potency means the concentration at half of the fitted maximal effect.

Row | Compound | Potency | activation [%]
1 | C=CC(=O)NC(C)(C)CS(=O)(=O)O | inactive | 
2 | COCCO | inactive | 
3 | CCCCN(CCCC)CCCCCCN(CCCC)CCCC |  | 4.88
4 | O=c1[nH]c(=O)c2[nH]cnc2[nH]1 |  | -0.483
5 | C[Si](C)(Cl)[Si](C)(C)Cl |  | 0.714
6 | CC(C)c1cccc(C(C)C)c1 |  | -2.22
7 | OCCC(F)(F)C(F)(F)C(F)(F)C(F)(F)C(F)(F)C(F)(F)C(F)(F)C(F)(F)F |  | 8.95
8 | CCCCCCCC1CCC(=O)O1 (stereo not given) |  | -1.6
9 | CCCCCCCCCCCC(=O)OC | 24.3 µM (active) | 
10 | CC1=CC2C3CC(C=C3C)C2C1 (stereo not given) |  | -3.71
11 | CC(=O)/C=C/C1C(C)=CCCC1(C)C (stereo not given) |  | 4.39
12 | NC(=O)Cc1cccc2ccccc12 |  | 3.89
13 | Nc1cc(Cl)nc(C(=O)O)c1Cl |  | 2.49
14 | CC(=O)N(CCN(C(C)=O)C(C)=O)C(C)=O |  | 7.94
15 | C[Si]1(C)O[Si](C)(C)O[Si](C)(C)O1 |  | 8.94
16 | C=C[Si](OCCOC)(OCCOC)OCCOC |  | 2.75
17 | CCCC/C=C\CCCCCCCCCC=O |  | 0.343
18 | COC(=O)c1ccccc1C(=O)O |  | 3.03
19 | c1ccc(OCCOc2ccccc2)cc1 |  | -0.82
20 | CC(C)O.CC(C)O.CC(C)O.CC(C)O.[Ti] |  | 4.28

Row | Compound | Potency | activation [%]
21 | CCCCOCCOCCOCCO |  | -3.5
22 | Cc1ccc(N)c(S(=O)(=O)O)c1 | 61.1 µM (active) | 
23 | CCCCC(CC)COC(=O)/C=C\C(=O)OCC(CC)CCCC (stereo not given) | 30.6 µM (active) | 
24 | CCCCCCCCCCCCCCN(C)C |  | 4.49
25 | CC/C=C/CCCCCCCCCCOC(C)=O |  | -1.32
26 | Nc1c(N=Nc2ccc(S(=O)(=O)CCOS(=O)(=O)O)cc2)c(S(=O)(=O)O)cc2cc(S(=O)(=O)O)c(N=Nc3ccc(S(=O)(=O)CCOS(=O)(=O)O)cc3)c(O)c12 | 30.6 µM (active) | 
27 | Cc1ccc2c(c1)C(=O)OC2=O |  | 3.66
28 | Cc1cc(Cc2cc(C)cc(C(C)(C)C)c2O)c(O)c(C(C)(C)C)c1 | 48.6 µM (active) | 
29 | C=C(C)C(=O)OCCOC(=O)C(=C)C |  | -2.85
30 | CC1COCc2cc3c(cc21)C(C)(C)C(C)C3(C)C (stereo not given) |  | 7.55
31 | CC(C)(C)c1n[nH]c(=O)n(N)c1=O |  | 7.79
32 | O=C=NCCCCCCN=C=O |  | -4.26
33 | O=C(O)CCCCCCCCCCC(=O)O |  | 4.99
34 | CC/C=C\CCOC(=O)c1ccccc1O |  | 6.37
35 | O=c1[nH]sc2ccccc12 | 27.3 µM (active) | 
36 | Cl[Si](Cl)(c1ccccc1)c1ccccc1 | 54.5 µM (active) | 
37 | COC(OC)(C(=O)c1ccccc1)c1ccccc1 |  | 9.61
38 | CCOc1ccc(NC(=O)OC(C)C)cc1OCC |  | -3.67
39 | CCCCCCCCCC(C)=O |  | 6.48
40 | CCCCCCCCCCCC[N+](C)(C)C | 19.3 µM (active) | 
